Test [1] concerns XIP peptide (Xip251-270) binding. Briefly: XIP fragment 251-270 binding compounds – biochemical, small-molecule microarray, fluorescence 635/667 nm, 0.1 µg/mL protein, primary screen (AID 1182). The note with it: fluorescent protein binding, 635 nm, higher = more signal, called active from +8 up or from −8 down.
Another test relates to XIP peptide (Xip251-270). Briefly: compounds binding XIP fragment 251-270 – biochemical, small-molecule microarray, fluorescence 635/667 nm, 0.5 µg/mL protein, primary screen (AID 1183). The following applies: fluorescence 635 nm, higher = more signal.
Test [2] is described as follows: blood-stage malaria parasite viability loss – strain 3D7, DAPI fluorescence, 100 nL, primary screen (AID 1184).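 Further: parasites grown inside human red blood cells in medium with human serum.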 The following applies: P. falciparum 3D7 growth, 3 d, higher = more signal.
Test [3] deals with Homeobox protein Hox-A13 (Mus musculus) (UniProt Q62424). The experiment in a line: disruptors of Hoxa13 oligonucleotide interaction – biochemical, fluorescence polarization, labeled oligonucleotide, primary screen (AID 1185). The following applies: Hoxa13:DNA binding, 15 min, higher = more signal, called active from +8 up or from −8 down. (In general: Fluorescence polarisation rises when a labelled molecule tumbles more slowly, as on binding a larger partner.)

The nature of test [4]: blockers of DNA damage checkpoint Chk1 activation – imaging, HeLa, hydroxyurea, phospho-Chk1 antibody, percent positive cells, primary screen (AID 1186). The following applies: hydroxyurea-induced phospho-Chk1 immunofluorescence imaging, higher = more signal.
A short description of test [5]: blockers of DNA damage checkpoint Chk1 activation – imaging, HeLa, hydroxyurea, phospho-Chk1 nuclear intensity, primary screen (AID 1187). The following applies: hydroxyurea-induced phospho-Chk1 immunofluorescence imaging, higher = more signal.

Among the data in PubChem BioAssay are composite z-score and z-score values, retold here.

Activity calls are given as the source filed them. Unless noted, how the calls were made is not given here.

Sequence of Homeobox protein Hox-A13 (Mus musculus) (Q62424 whole entry, looked up): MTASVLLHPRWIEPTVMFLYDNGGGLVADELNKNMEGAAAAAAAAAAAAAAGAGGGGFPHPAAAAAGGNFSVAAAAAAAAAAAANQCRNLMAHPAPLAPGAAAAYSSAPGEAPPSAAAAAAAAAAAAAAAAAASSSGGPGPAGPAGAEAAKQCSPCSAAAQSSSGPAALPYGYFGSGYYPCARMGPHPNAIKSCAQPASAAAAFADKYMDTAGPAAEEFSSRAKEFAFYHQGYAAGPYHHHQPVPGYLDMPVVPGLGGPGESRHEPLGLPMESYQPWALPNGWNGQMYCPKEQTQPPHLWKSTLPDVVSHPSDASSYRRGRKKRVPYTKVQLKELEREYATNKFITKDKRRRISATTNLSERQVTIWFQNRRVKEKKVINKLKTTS

Consider `O=C1c2ccccc2[C@](Cc2ccccc2I)(C(=O)NCC(F)(F)F)[C@H](c2ccc(CO)cc2)N1Cc1ccccc1Cl`, for which the composite z-score in test [1] was 0.149 (inactive); with XIP peptide (Xip251-270), 0.776. In addition, the z-score is -0.562 in test [2], -4.2 (inactive) in test [3], -0.151 (inactive) in test [4] and -0.557 (inactive) in test [5].
Take `[N-]=[N+]=NCc1ccccc1[C@@H]1OC(c2ccc(OCCCO)cc2)=N[C@]1(Cc1ccccc1)C(N)=O`: the composite z-score is 0.906 (inactive) in test [1] and 0.689 in the test with XIP peptide (Xip251-270). Besides, the z-score in test [2] was -2.13; in test [3], -3.49 (inactive); in test [4] it was -0.395 (inactive); in test [5], -0.0798 (inactive).
Consider `COC(=O)[C@@]1(Cc2ccc(OC)cc2)[C@H]2c3cc(C(=O)N(C)C)n(C)c3C[C@H]2CN1C(=O)c1ccccc1`, for which the figures for the composite z-score (in test [1]; in the test on XIP peptide (Xip251-270)) were -0.0515 (inactive) and 0.764, respectively. The z-score in test [2] is -1.4; in test [3], -3.49 (inactive); in test [4], -0.0095 (inactive); in test [5], 0.0799 (inactive).
`Cc1ccc(S[C@]2(C(=O)NCCCN(C)C)CC(=O)N(Cc3cc(C(F)(F)F)cc(C(F)(F)F)c3)[C@@H]2c2ccc(CO)cc2)cc1`: the composite z-score was -0.497 (inactive) in test [1] and -0.583 with XIP peptide (Xip251-270). Also, the z-score in test [2] was 0.798; in test [3], -2.68 (inactive); in test [4], 0.112 (inactive); in test [5], -0.331 (inactive).
Turning to `C=CCNC(=O)[C@H]1[C@@H]2C(=O)O[C@@H](c3ccccc3)[C@@H](c3ccccc3)N2[C@@H](c2ccccc2OCCO)[C@]12C(=O)Nc1ccc(C#CCC(C(=O)OC)C(=O)OC)cc12`, the composite z-score in test [1] was 0.924 (inactive); in the test with XIP peptide (Xip251-270), 0.737. Further, the z-score in test [2] was -2.25; in test [3], -2.6 (inactive); in test [4], -0.0106 (inactive); in test [5] it was 0.259 (inactive).
On to `CCc1cccc(NC(=O)O[C@H]2[C@H](OC(=O)Nc3ccccc3-c3ccccc3)[C@@H](OC(=O)Nc3ccccc3-c3ccccc3)[C@@H](OC)O[C@@H]2CO)c1`, for which the composite z-score in test [1] was 1.04 (inactive); in the test on XIP peptide (Xip251-270), 0.859. Besides, the z-score in test [2] is -1.8; in test [3] it was -2.99 (inactive); in test [4], 0.167 (inactive); in test [5], 0.62 (inactive).
Regarding `NC(=O)N1C(=O)C2C(C1=O)C1C=C(c3ccc(CO)cc3)C2C(c2cccs2)N1Cc1cccc(OC(F)(F)F)c1` (stereo not drawn), the results for the composite z-score (in test [1]; in the test on XIP peptide (Xip251-270)) were 0.0478 (inactive) and -0.814, respectively. Further, the z-score in test [2] was -2.86; in test [3], -1.04 (inactive); in test [4] it was 0.0422 (inactive); in test [5], 0.723 (inactive).
For the molecule `C=CCN1C(=O)[C@@]2(Cc3ccccc31)N=C(c1ccc(OCCCO)cc1)O[C@H]2c1ccccc1`, the composite z-score in test [1] was 0.619 (inactive); with XIP peptide (Xip251-270) it was 0.801. In addition, the z-score in test [2] is -1.16; in test [3], -4.35 (inactive); in test [4], -0.456 (inactive); in test [5], -0.416 (inactive).
In the case of `C=C(CCCC)C(=O)CC[C@@H](OC(=O)c1ccccc1-c1ccccc1C(=O)O)c1ccc(OCCO)cc1`, the results for the composite z-score (in test [1]; in the test on XIP peptide (Xip251-270)) were 0.175 (inactive) and 0.602, respectively. Also, the z-score in test [2] was -2.46; in test [3], -5.5 (inactive); in test [4], 0.431 (inactive); in test [5] it was 0.362 (inactive).
In the case of `CC(C)C[C@@H]1NC(=O)[C@@H]2C[C@H](C(=O)NCc3ccc(F)cc3)[C@H](c3cccc(OCCO)c3)N2C1=O`, the composite z-score is 0.832 (inactive) in test [1] and 0.421 in the test on XIP peptide (Xip251-270). For the same molecule, the z-score in test [2] is 0.124; in test [3], -3.95 (inactive); in test [4], 0.465 (inactive); in test [5], 0.554 (inactive).
Consider `COc1ccc([Si](C)(C)[C@H]2[C@H](CC(=O)N3Cc4ccccc4C[C@H]3CO)O[C@@]3(C(=O)N(Cc4cccc(N5CCC5=O)c4)c4ccccc43)[C@@H]2C)cc1`, for which the composite z-score is 0.177 (inactive) in test [1] and 0.719 in the test with XIP peptide (Xip251-270). Besides, the z-score in test [2] is -2.33; in test [3] it was -2.97 (inactive); in test [4], -0.227 (inactive); in test [5] it was -0.0325 (inactive).
As to `CO[C@H]1O[C@H](CO)[C@@H](OC(=O)Nc2ccc(C(F)(F)F)cc2)[C@H](OC(=O)Nc2ccc3c(c2)OCO3)[C@@H]1OC(=O)Nc1ccc2c(c1)OCO2`, the results for the composite z-score (in test [1]; in the test with XIP peptide (Xip251-270)) were 1.42 (inactive) and 0.901, respectively. Further, the z-score in test [2] was -2.09; in test [3] it was -5.46 (inactive); in test [4] it was -0.328 (inactive); in test [5] it was -0.0864 (inactive).
With `COC(=O)[C@@]1(CCC(=O)OC(C)(C)C)N=C(c2ccc(OCCCO)cc2)O[C@H]1c1ccccc1N=[N+]=[N-]`, the composite z-score was 1.35 (inactive) in test [1] and 0.664 in the test with XIP peptide (Xip251-270). The z-score in test [2] is -2.33; in test [3], -2.14 (inactive); in test [4], 0.114 (inactive); in test [5], -0.229 (inactive).
